What was measured:
Experiment in all cases: PBM binding z-score (relative to random genomic background probes); higher = stronger binding; sequences stand for … in GC…GCGATTGACAGCGTAGAATGAAGG
[1] = tested on: FXR:RXRa (NR concentration 270 nM, RXRa partner concentration 90 nM)
Method in brief: (§1)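 Ligand-free nuclear receptor dimers were bound for 1 h to custom Agilent 4×180K protein-binding microarrays. Detection used antibodies against each partner (one per run). Binding z-scores rest on regression-normalized fluorescence, with random background probes as the reference.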

[2] = tested on: LXRa:RXRa (NR concentration 270 nM, RXRa partner concentration 90 nM)
Method in brief: as §1

[3] = tested on: LXRa homodimer (NR concentration 270 nM)
Method in brief: as §1

[4] = tested on: LXRb:RXRa (NR concentration 270 nM, RXRa partner concentration 90 nM)
Method in brief: as §1

[5] = tested on: LXRb homodimer (NR concentration 270 nM)
Method in brief: as §1

[6] = tested on: PPARa:RXRa (NR concentration 270 nM, RXRa partner concentration 90 nM)
Method in brief: as §1

[7] = tested on: PPARg:RXRa (NR concentration 180 nM, RXRa partner concentration 90 nM)
Method in brief: as §1

[8] = tested on: PPARg:RXRa 270nM:90nM, anti-RXR (NR concentration 270 nM, RXRa partner concentration 90 nM)
Method in brief: as §1

[9] = tested on: PPARg:RXRa 30nM:10nM, anti-RXR (NR concentration 30 nM, RXRa partner concentration 10 nM)
Method in brief: as §1

[10] = tested on: PPARg:RXRa 90nM:30nM, anti-RXR (NR concentration 90 nM, RXRa partner concentration 30 nM)
Method in brief: as §1

[11] = tested on: PPARg:RXRa DBDmut IVT, anti-RXR (DBD mutation: RXRa K156A/R161A, NR concentration 270 nM, RXRa partner concentration 90 nM)
Method in brief: as §1

[12] = tested on: PPARg:RXRa IVT, anti-PPARg (NR concentration 270 nM, RXRa partner concentration 90 nM)
Method in brief: as §1

[13] = tested on: PPARg DBDmut:RXRa IVT, anti-PPARg (DBD mutation: PPARg1 K132A/R137A, NR concentration 270 nM, RXRa partner concentration 90 nM)
Method in brief: as §1

[14] = tested on: PPARg DBDmut IVT, anti-PPARg (DBD mutation: PPARg1 K132A/R137A, NR concentration 270 nM)
Method in brief: as §1

[15] = tested on: PPARg homodimer (NR concentration 180 nM)
Method in brief: as §1

[16] = tested on: PXR:RXRa (NR concentration 270 nM, RXRa partner concentration 90 nM)
Method in brief: as §1

[17] = tested on: PXR homodimer (NR concentration 270 nM)
Method in brief: as §1

[18] = tested on: RARa:RXR (NR concentration 270 nM, RXRa partner concentration 90 nM)
Method in brief: as §1

[19] = tested on: RARa homodimer (NR concentration 270 nM)
Method in brief: as §1

[20] = tested on: RARb:RXRa (NR concentration 270 nM, RXRa partner concentration 90 nM)
Method in brief: as §1

| Sequence | PBM binding z-score [1] | PBM binding z-score [2] | PBM binding z-score [3] | PBM binding z-score [4] | PBM binding z-score [5] | PBM binding z-score [6] | PBM binding z-score [7] | PBM binding z-score [8] | PBM binding z-score [9] | PBM binding z-score [10] | PBM binding z-score [11] | PBM binding z-score [12] | PBM binding z-score [13] | PBM binding z-score [14] | PBM binding z-score [15] | PBM binding z-score [16] | PBM binding z-score [17] | PBM binding z-score [18] | PBM binding z-score [19] | PBM binding z-score [20] |
| --- | --- | --- | --- | --- | --- | --- | --- | --- | --- | --- | --- | --- | --- | --- | --- | --- | --- | --- | --- | --- |
| CAGCCTAGGTCAGAGCCAGTATAGGAGGAACGTT | 1.65 | 0.992 | -0.0153 | 0.607 | -0.514 | 1.69 | 0.786 | 0.566 | -0.211 | 0.234 | 1.93 | 1.53 | -0.412 | -1 | 0.951 | 0.261 | -0.164 | 0.723 | 0.33 | 3.08 |
| TCATATAGGTAAAACAGGTGAAAGTCGGCATCTA | 1.42 | 1.1 | 0.257 | 1.01 | 0.235 | 1.82 | 1.12 | 2.64 | 4.06 | 3.67 | 3.88 | 2.77 | 0.289 | 1.07 | 1.06 | 0.972 | 0.0725 | 1.62 | 1.05 | 0.579 |
| AATACAGGGTCACTAGGCAAGAGTAGGTACGAAT | 6.39 | 4.96 | 0.866 | 3.82 | 1.1 | 5.59 | 7.09 | 5.74 | 3.03 | 4.6 | 3.19 | 4.81 | 1.06 | 0.858 | 2.63 | 3.06 | 0.322 | 4.1 | 1.16 | 4.13 |
| AGAATGCGGTTATACGTAGATCAGGGAAGAAAGT | -0.295 | 0.056 | -0.263 | -0.408 | -0.59 | -0.235 | 0.152 | -0.304 | -0.0964 | -0.139 | -0.0715 | -0.172 | -0.724 | -0.259 | -0.759 | -0.417 | -0.318 | -0.261 | -0.54 | -0.164 |
| CCTCGGAGGACATCAGGAGGTCAGAGCTGCCAGA | 1.63 | 1.87 | 1.11 | 1.17 | -0.894 | 1.93 | 0.267 | 0.414 | -0.801 | -0.136 | -0.368 | 0.307 | -1.23 | -1.84 | 1.23 | 2.19 | 0.0732 | 2.43 | 0.115 | 2.74 |
| CGGACTGGGGCATAAGGTTACCATAAGCCAGCCC | 0.339 | 2.09 | -0.514 | 1.11 | -0.487 | 2.78 | 4.19 | 4.81 | 2.94 | 4.56 | 4.08 | 5.2 | 1.2 | 1.32 | 1.19 | 0.635 | -0.0559 | 1.48 | -0.515 | 1.78 |
| GCTATTAGTTGAACGGGCAACCGAATGATTCTCG | -0.438 | -0.312 | -0.165 | -0.485 | -0.496 | -0.347 | 0.352 | 0.00975 | -0.295 | -0.0379 | 0.443 | -0.481 | -1.02 | -0.0789 | -0.518 | -0.435 | -0.664 | -0.533 | -0.461 | 0.14 |
| ACTAGCAGGCCAAGGTTCACTCAAGATTAGTCCG | 0.739 | 1.16 | 0.631 | 1.04 | -0.0506 | 2.89 | 5.16 | 6.08 | 5.04 | 6.29 | 1.19 | 2.08 | -0.0687 | -0.0109 | 0.515 | 1.36 | 0.191 | 1.35 | 0.0605 | 1.62 |
| GCTATTCGTTGAAAGGGCAACCGAATGATTCTCG | 0.141 | 0.488 | 0.342 | 0.644 | -0.0285 | 1.61 | 1.23 | 2.56 | 0.831 | 2.16 | 0.00432 | 0.413 | 0.733 | 0.234 | 0.801 | 0.591 | -0.255 | 0.689 | 0.463 | 1.8 |

Reference: the supplement of paper PMC6555819
